Compound activity (PubChem)
TrxR1 substrate = is turned over as a substrate by rat TrxR1. purified TrxR1 substrate turnover, NADPH consumption readout. Potency, µM (top dose mostly 114 µM), inactives show at the top dose activity change, negative = substrate turnover. hit rate 0.01% among 390,000. AID 588456; also: % is scaled to controls: 0 for no effect and ±100 for the full control effect; nearly all actives have a fitted effect of over 50% in size
Target sequence (O89049 whole entry, looked up): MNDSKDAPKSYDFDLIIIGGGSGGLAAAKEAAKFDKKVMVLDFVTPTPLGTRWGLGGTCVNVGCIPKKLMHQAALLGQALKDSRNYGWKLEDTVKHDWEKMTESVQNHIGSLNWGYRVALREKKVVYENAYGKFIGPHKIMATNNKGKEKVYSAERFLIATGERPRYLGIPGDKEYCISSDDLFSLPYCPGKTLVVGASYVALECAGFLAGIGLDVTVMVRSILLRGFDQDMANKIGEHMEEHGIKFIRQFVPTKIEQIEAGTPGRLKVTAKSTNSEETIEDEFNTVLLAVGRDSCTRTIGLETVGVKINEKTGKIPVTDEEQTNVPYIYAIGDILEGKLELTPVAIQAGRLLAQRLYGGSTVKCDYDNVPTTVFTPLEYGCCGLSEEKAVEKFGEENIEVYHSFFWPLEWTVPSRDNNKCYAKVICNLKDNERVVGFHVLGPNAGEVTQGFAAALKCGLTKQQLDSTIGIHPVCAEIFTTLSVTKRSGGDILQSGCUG
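Rat TrxR1, dispensed at 90 nM, was prereduced with 400 uM NADPH (final) for 5 min at ~22 deg C, then incubated with compound 15 min before 400 uM selenite. A first-read NADPH fluorescence drop versus no-compound background flagged substrates.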
rTrxR1 inhibitor = blocks rat thioredoxin reductase 1. Potency, µM (highest dose often 114 µM), for the others: at the highest dose activity change, negative = inhibition, usual class: inhibitors. hit rate 1% among 390,000. recombinant rTrxR1, NADPH fluorescence consumption, selenite substrate. O89049; also: % is scaled to controls: 0 for no effect and ±100 for the full control effect; nearly all actives have a fitted effect of over 65% in size
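Rat TrxR1 (90 nM in the dispensed reagent) was pre-reduced with 400 uM NADPH for 5 min at room temperature, then incubated with compound for 15 min. After 400 uM selenite was added, NADPH fluorescence (Ex 340/Em 450 nm) was followed for 8 min.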
Vif-A3G inh = Vif-A3G binding inhibition; Q9HC16; HeLa A3G-eYFP + Vif (tagged APOBEC3G with the HIV-1 protein that degrades it), YFP fluorescence, overnight; Potency, µM (highest dose often 46.1 µM), for inactives: at the top dose activity, negative = active, most hits filed as inhibitors; hit rate 0.076% among 410,000; also: % is scaled to controls: 0 for no effect and ±100 for the full control effect; nearly all actives have a fitted effect of over 60% in size
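HeLa cells stably expressing Vif and C-terminally eYFP-tagged A3G, seeded overnight at 37 deg C, then exposed to compound by pintool overnight at 37 deg C. Rise in yellow fluorescence (Ex 488/Em 500-530, Acumen) marks blocked Vif-driven A3G degradation.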
VDR inh = blocks the human vitamin D receptor | P11473 | VDR-SRC2-3 peptide fluorescence polarization, 2 h | Potency, µM, without a hit: max response, negative = inhibition, hits mostly inhibitors | hit rate 0.93% among 400,000 | AID 504847; also: % is scaled to controls: 0 for no effect and ±100 for the full control effect
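Compounds are added to VDR with labelled SRC2-3 coactivator peptide and held 2 h at room temperature. Inhibition of the VDR–peptide interaction is then read as a change in fluorescence polarization.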
Vif-A3F inh = blocks the Vif interaction with APOBEC3F | hit rate 0.2% among 390,000 | HeLa A3F-eYFP + Vif (tagged APOBEC3F with the HIV-1 protein that degrades it), YFP fluorescence increase | Potency, µM (doses to about 46.1 µM), for inactives: at the highest dose activity, negative = active; also: % of control where 0% means no effect; nearly all actives have a fitted effect of over 65% in size
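Fluorescence increase (Ex 488/Em 500-530) after overnight compound treatment at 37 deg C flags inhibition of Vif-driven A3F-eYFP loss in stable HeLa A3F-eYFP/Vif cells seeded overnight beforehand.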
* hit, by the source's call; u = inconclusive; x = no result shown; ! = not active in a repeat; [ ] = remark or other dose. The list is not random: actives were taken first. Their share in the collection is about 1.8%. Calls follow the shape of the dose curve; as a rule, active = well fitted curve in the direction sought with a large enough effect; inconclusive = small, poorly fitted or top-dose-only effect, or another doubt; inactive = no such curve, though single readings can be large; an effect the other way counts as inactive or inconclusive. Potency is read from the fitted curve at half-maximal effect.

SMILES	TrxR1 substrate	rTrxR1 inhibitor	Vif-A3G inh	VDR inh	Vif-A3F inh
COc1cc(OC)cc(C(=O)N/N=C(\C)CC(=O)Nc2ccccn2)c1	4.2%	-1.5%	3.55µM*	17.3%	-2.9%
O=C(CC12CC3CC(CC(C3)C1)C2)N/N=C/c1ccc([N+](=O)[O-])o1	1.7%	39.8µM*	-15.7%	4.2%	-20.0%
S=C1NCN(Cc2cccnc2)CN1	10.0%[57.1 µM]	-12.8%[57.1 µM]	2.8%	2.5%	-3.4%
CCOC(=O)c1ccc(CNc2ncnc3nc[nH]c23)cc1	6.8%[0.0914 µM]	0.0%	1.7%	3.5%	x
O=C(c1ccco1)N1CCN(C(=O)c2sccc2-c2ccccc2)CC1	5.0%[57.1 µM]	15.8µM*	-6.1%	8.8%	-0.2%
Cn1c(=O)[nH]c(=O)c2c1[nH]c(=S)n2CCCc1ccccc1	-6.8%	-14.6%	-4.1%	39.8µM*	-2.0%
O=c1c(C(c2ccc(Br)cc2)c2c(O)nc3n(c2=O)CCCS3)c(O)nc2n1CCCS2	u	7.08µM*	-0.1%	-15.1%	2.5%
O=C(Nc1ccccc1Br)c1cnn2c1NC(=C1CC1)C=C2C(F)F	7.5%	13.8%	x	x	x
Cc1cc(/C=C2\C=Cc3ccccc32)cc(C)c1N	-0.9%	-9.0%	-14.4%	x	x
COc1ccc(CCNC(=O)/C=C\c2ccccc2)cc1OC	-10.6%	-7.6%	-4.5%	1.2%	-14.4%
CCCCCOc1ccc(C2C(C(=O)c3ccc(C)o3)=C(O)C(=O)N2c2cc(C)on2)cc1 (centres undefined)	-1.1%	-7.2%	-0.4%	70.8µM*	-6.8%
N#CC1=C2SCN(Cc3ccco3)CN2C(=O)CC1c1ccc(Cl)cc1 (centres undefined)	3.1%	-25.6%	-4.6%	u	-0.5%
COc1ccc(/C=C(/C(=O)c2ccc(Cl)cc2Cl)n2cncn2)cc1	-10.2%	-23.0%	-12.5%	56.2µM*	-14.0%
CCCOc1ccc(C2C(=O)N(C3CCCCCC3)CC(=O)N2C(C)C)cc1OC (centres undefined)	0.7%[57.1 µM]	24.0%[57.1 µM]	-1.3%	5.3%	0.6%
CCCCCCCC(=O)N/N=C/c1ccc([N+](=O)[O-])o1	-2.1%	u	u	-0.2%	-26.9%
O=C(NCCc1cccs1)c1ccc(Cl)c(Cl)c1	7.7%[57.1 µM]	14.3%[57.1 µM]	-6.3%	0.9%	2.51µM*
COc1ccc(Cn2c(SCc3ccc(C(=O)NCc4cccs4)cc3)nc3ccncc32)cc1	9.6%	41.9%	1.3%	-11.9%	-2.0%
O=C1C=C(O)c2c(O)cc(O)c(O)c2C1=O	-10.6%	-2.7%	-2.3%	-18.2%	6.2%
Cc1ccc(N2C(=O)CC(Sc3nccc(C)n3)C2=O)cc1 (centres undefined)	2.8%	7.1%	0.1%	3.7%	3.8%
CN(C)c1ccc(C=c2c3ccccc3n3c2c2ccccc2[n+]3C)cc1	-19.3%	31.6µM*	3.1%	-92.5%	1.7%
O=C(CCS(=O)(=O)c1ccccc1)N1CCN(c2ccc(F)cc2)CC1	15.4%	38.4%	1.8%	-10.3%	2.4%
Cc1ccc(-c2cn(-c3ccccc3F)c(=S)[nH]2)cc1	-7.8%	-17.4%	1.5%	-13.9%	-0.1%
Cc1cc(/C=C2\SC(=S)N(C)C2=O)c(C)n1-c1ccc(O)cc1	-10.7%	-31.6%	u	-15.3%	25.1µM*
O=C(NC1CCCC1)c1ccc(CS(=O)Cc2ccccc2Cl)o1 (centres undefined)	5.7%	50.1µM*	-5.1%	11.3%	0.8%
CC(O)c1cccc2cc(C(O)CNC(C)(C)C)oc12 (centres undefined)	x	x	x	7.2%	x
SMILES	TrxR1 substrate	rTrxR1 inhibitor	Vif-A3G inh	VDR inh	Vif-A3F inh
C#CCOc1c(/C=C\c2nc(O)c([N+](=O)[O-])c(=O)[nH]2)cc(Br)cc1OC	-10.7%	u	1.8%	22.4µM*	12.4%
O=S(=O)(Nc1nc2ccccc2nc1N1CCN(c2ccccc2)CC1)c1ccc(F)cc1	-5.2%	-4.9%	u	2.1%	22.4µM*
CC(c1ccccc1)C1CC(=O)N(Cc2ccco2)C1=O (centres undefined)	3.0%	39.8µM*	1.9%	-16.9%	6.4%
CCCCCCCCN(CCCCCCCC)c1ccc(/C=C/c2ccnc3ccccc23)cc1	6.5%	3.1%	-0.6%	x	x
CCCCCCCCCCCCCCCCCCN(CCCCCCCCCCCCCCCCCC)c1ccc(C=O)cc1	2.1%	1.0%	-1.0%	x	x
Cc1ccccc1OCC(=O)NCC(=O)OCC(=O)c1ccc(F)cc1	-1.5%	-8.7%	2.5%	-16.5%	x
CCOc1ccc2c(c1)nc(SCC(=O)c1ccc(Br)s1)n2C	-6.0%	25.1µM*	u	89.1µM*	-6.0%
COc1ccccc1C1NC(c2ccc3c(c2)OCO3)=CC(c2cc(Br)ccc2O)N1 (centres undefined)	2.5%	-30.2%	-12.2%	-26.9%	x
c1ccc2nc3c(nc2c1)c1ccccc1n3CCN1CCOCC1	-7.7%	-18.0%	-12.9%	7.4%	u
COc1ccc(S(=O)(=O)n2nc(OC(=O)c3ccncc3)cc2N)cc1	2.3%	28.2µM*	-0.4%	u	5.9%
O=c1[nH]c(/C=C\c2cccnc2)c([N+](=O)[O-])c(=O)[nH]1	6.3%[57.1 µM]	20.2%[57.1 µM]	0.3%	-11.0%	0.6%
Cc1ccccc1C(=O)OCc1cc(=O)n2nc(C3CC3)sc2n1	0.3%[57.1 µM]	6.7%[57.1 µM]	-0.2%	4.6%	5.6%
CS(=O)(=O)c1ccc(Cl)c(NC(=O)CCl)c1	4.4%[57.1 µM]	12.6µM*	-24.9%	4.8%	8.2%
CCn1c(O)c(/C=N/N=C/c2ccc(OC)cc2)c2cc(C3=NNC(=O)CC3)ccc21	-3.5%	4.3%	u	-13.8%	4.47µM*
CCCN1CNc2c(c(=O)[nH]c(=S)n2CCc2cccc(Cl)c2)C1	-0.8%	7.4%	x	-17.5%	x
O=c1c(Cc2ccccc2)c(O)nc2n1CCS2	-7.6%	-6.8%	2.0%	-8.4%	-3.5%
